Assay results as given in PubChem BioAssay AID602393 (Broad Institute, 2012).
In all, about 350,000 compounds went through this assay and about 7,000 (2%) were called active. The entries come from a sample that favours actives as a whole. Unmarked numbers belong to inactive results. No stated cut-off is given here; in the data, active means activation above about 40%; inconclusive means no clear call, values can overlap the other calls; inactive means below that.

Experiment: raisers of Bmi1 knock-in reporter signal – mouse ES cells, Bmi1 luciferase knock-in, single point, esBAF inhibitor project, primary screen (AID 602393);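 further: 0% = median of the plate's neutral control wells and 100% = double that signal; a rise in the Bmi1 reporter signal indicates esBAF inhibition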
Conditions: 24 h, at 12.5 µM, stronger effect = higher value, 100% = twice the neutral-well signal

SMILES	reporter increase
COc1ccc(C(=O)Nc2ccnn2C2CCN(Cc3ccncc3)CC2)cc1	4.74%
CC(=O)c1ccc(N2Cc3ccccc3C2)cc1	23.9%
CN(C)CC(=O)Nc1ccc2c(c1)[C@H]1C[C@@H](CC(=O)NCc3ccccn3)O[C@@H](CO)[C@H]1O2	-2.09%
CC(=O)N(C)C[C@@H]1Oc2ncc(-c3ccccc3F)cc2C(=O)N([C@H](C)CO)C[C@@H]1C	-1.47%
O=C(Cc1c(F)cccc1Cl)N1CCN(C(=O)c2ccco2)CC1	3.68%
O=C(c1cc(COc2ccc(F)cc2F)on1)N1CCOCC1	61.9% (active)
CCCn1c(C)cc(/C=C(\C#N)C(=O)OCC(=O)Nc2cc(OC)c(OC)c(OC)c2)c1C	61.6% (active)
Nc1cc(N)nc(SCc2cccc(F)c2)n1	65% (active)
Cc1nonc1C1CCCN1C(=O)c1cc(COc2cccc(C(F)(F)F)c2)on1 (stereo not given)	-1.7%
C[C@@H]1CN([C@@H](C)CO)C(=O)c2cc(NS(=O)(=O)c3ccccc3)ccc2O[C@@H](C)CCCCO[C@@H]1CN(C)S(=O)(=O)c1cccs1	6.97%
CC(C)NC(=O)N(C)C[C@@H]1Oc2c(cccc2N(C)C)C(=O)N([C@@H](C)CO)C[C@H]1C	-5.01%
O=S(=O)(NCCOc1cccc2cccnc12)c1ccc(F)cc1	11.1%
CO[C@@H](CN(C)C(=O)c1cnccn1)[C@@H](C)CN([C@@H](C)CO)S(=O)(=O)c1ccc(Cl)cc1	0.654%
COCC(=O)Nc1ccc2c(c1)C(=O)N(C)C[C@@H](OC)[C@H](C)CN(C(=O)CC1CC1)[C@H](C)CO2	0.458%
Cc1ccc2nc(/C(C#N)=C\c3ccc(OC(=O)c4cccs4)cc3)[nH]c2c1	113% (active)
CCCC(=O)Nc1ccc2c(c1)C(=O)N(C)[C@@H]1CC[C@H](CC(=O)Nc3cn(C)nc3C)O[C@H]1CO2	-3.47%
O=C(NCc1ccco1)c1sc2cccc(F)c2c1Cl	44% (active)
COc1ccc(Nc2ccc3ccccc3c2)cc1	119% (active)
CN(Cc1nc2ccccc2s1)C(=O)c1ccc(F)cc1	8.62%
O=C(NCCCN1CCCCCC1)c1ccc(N2CCCC2=O)cc1	-4.86%
CC1CCCC(C)N1C(=O)CN1CCN(c2nc(-c3ccc(F)cc3)cs2)CC1 (stereo not given)	7.37%
Cc1cccnc1CC(C)NC(=O)c1cc(COc2cncc(Cl)c2)on1 (stereo not given)	9.52%
C/C=C/c1ccc([C@H]2[C@@H](CO)N(C(=O)CC)[C@H]2CN(C)C(=O)C2CC2)cc1	5.87%
O=C(OCc1nnc(-c2ccccc2)o1)c1cc(=O)[nH]c2ccccc12	-2.08%
CS(=O)(=O)Nc1ccc2c(c1)[C@@H]1C[C@H](CC(=O)NCc3cc(F)ccc3F)O[C@@H](CO)[C@@H]1O2	1.97%

SMILES	reporter increase
CC(C)NC(=O)Nc1ccc2c(c1)C(=O)N([C@@H](C)CO)C[C@H](C)[C@@H](CN(C)C(=O)Nc1ccc(F)cc1)OCCCC[C@H](C)O2	11.9%
COC(=O)CCC(=O)N1CCCC(CO)(Cc2ccccc2)C1 (stereo not given)	88.3% (active)
COc1ccccc1C#Cc1ccc2c(c1)O[C@@H](CN(C)Cc1cncnc1)[C@H](C)CN([C@@H](C)CO)S2(=O)=O	8.66%
COCC(=O)Nc1ccc2c(c1)C(=O)N(C)C[C@H](OC)[C@@H](C)CN(C(=O)Cc1cccnc1)[C@@H](C)CO2	-0.572%
C[C@H](CO)N1C[C@H](C)[C@@H](CN(C)Cc2ccncc2)Oc2ccc(NS(=O)(=O)c3ccc(Cl)cc3)cc2CC1=O	4.09%
C=CCNC(=O)c1ccc2c3n(nc2c1)-c1ccc(C)cc1CO3	56.5% (active)
CN(C)C(=O)c1cccc(-c2ccc3c(c2)[C@H]2[C@H](CCN2C(=O)c2cccnc2)[C@H](CO)N3)c1	-0.408%
Clc1ccccc1SCc1nc2ccccc2[nH]1	53% (active)
C/C(=N\c1nc2ccccc2n1C)c1cc(Cl)ccc1O	-2.25%
Cc1ccc(C)c(S(=O)(=O)N2CCCOC2CNC(=O)C(=O)NC2CCCCC2)c1 (stereo not given)	51.3% (active)
O=C(Cc1ccncc1)NCC[C@H]1CC[C@H](NC(=O)C2CC2)[C@H](CO)O1	-2.52%
COc1ccc(N2C(=O)CN=C2Nc2cccc(C)c2C)cc1OC	-1.36%
CC(C)NC(=O)N(C)C[C@H]1OCCCC[C@@H](C)Oc2ccc(NS(C)(=O)=O)cc2C(=O)N([C@H](C)CO)C[C@H]1C	-1.04%
c1ccc2c(c1)CCc1snnc1-2	-3.35%
Oc1ccccc1-c1cc(-c2ccc(Cl)cc2)n[nH]1	21.6%
O=C(c1ccco1)N1CCN(c2cccc(Cl)c2)CC1	45.4% (active)
C=CCn1c(SCn2nnc3ccccc3c2=O)nnc1-c1ccc(Cl)cc1	-8.46%
C[C@H]1CN([C@@H](C)CO)C(=O)c2cccc(NS(=O)(=O)c3cccs3)c2O[C@H]1CN(C)C(=O)Nc1ccccc1	-1.97%
COc1ccc(CN2C[C@@H](C)[C@H](OC)CN(C)C(=O)c3cc(NC(C)=O)ccc3OC[C@@H]2C)cc1	1.02%
O=S(=O)(c1ccc(Cl)cc1)c1nc(-c2ccco2)oc1N1CCCCC1	-5.66%
CN(C)C(CNC(=O)c1cc2ccccc2o1)c1ccccc1 (stereo not given)	7.21%
C[C@H](O)C#Cc1cnc2c(c1)C(=O)N([C@@H](C)CO)C[C@H](C)[C@H](CN(C)C(=O)c1ccccc1)O2	-2.39%
COc1ccc(C(O)c2nc(-c3ccc4c(c3)OCO4)cs2)cc1 (stereo not given)	11.6%
Cc1noc(C)c1S(=O)(=O)N(C)C[C@H]1OCCCC[C@H](C)Oc2ccc(NS(=O)(=O)c3ccccc3)cc2C(=O)N([C@H](C)CO)C[C@@H]1C	-1.33%
CCNC(=O)[C@@H]1[C@@H](CO)[C@@H]2Cn3c(ccc(C4=CCCC4)c3=O)[C@H]1N2Cc1ccccc1	-1.26%
